Shown are actives, neighbours in structure and some others; about 7.1% of the full set was active somewhere.
IL1B secr inh: inflammasome signaling inhibition, IL-1 beta readout | 4.7% of 360,000 active | THP-1 LPS/ATP IL-1B secretion, AlphaLISA, 16 h; active compounds read low | activity change, % at 57.5 µM; in the data active means activity change below about -50%; inconclusive means mostly about -30% to -49%
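THP-1 cells pretreated 1 hr with compounds (up to 57.5 uM final), then stimulated with LPS (250 ng/mL final) plus ATP (1.25 mM final); secreted IL-1B measured by AlphaLISA after 16 hr, decreased signal indicating inhibition.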
PINK1 expr mod: modulators of PINK1 expression. PINK1 immunofluorescence, high-content cytometry, 24 h. 0.2% of 410,000 active. Potency, µM (series often up to 76.6 µM), hits mostly activators. AID 624263; active means well fitted activation curve with a large enough effect; inconclusive means small, poorly fitted or top-dose-only effect; cell line not stated here; further: nearly all actives have a fitted effect of over 65% in size
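Compound titrations (5 concentrations, 24 h) on a stable cell line; DMSO and CCCP controls. Endpoint: fixed-cell PINK1 immunofluorescence with mitochondrial, cell and nuclear markers, scanned by microplate cytometer.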
SW480 rereplic: DNA re-replication induction in SW480 cells. SW480 DNA re-replication, Hoechst DNA content imaging, 48 h. Potency, µM (titrated, usually from 46.1 µM), most hits filed as activators. 1.8% of 340,000 active. AID 624297; further: nearly all actives have a fitted effect of over 55% in size
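Compounds, transferred as 23 nL by pin tool, were incubated with cells for 48 hr; DNA content per nucleus was then quantified by Hoechst staining and fluorescence plate imaging.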
ATXN2 expr inh: reduces ATXN2 reporter expression in HEK-293 cells | HEK-293 ATXN2-luciferase reporter, luminescence, 24 h | Potency, µM (doses to about 57 µM), most hits filed as inhibitors | 0.72% of 360,000 active; further: nearly all actives have a fitted effect of over 55% in size
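ATXN2-luciferase reporter cells (luciferase flanked by upstream and downstream ATXN2 gene portions) were treated 24 h at 37 °C with compounds at up to 57 uM. SteadyGlo luminescence gave expression; GF-AFC fluorescence gave viability.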
MCF10A rerep: DNA re-replication induction in MCF 10a cells; MCF 10A DNA re-replication, Hoechst nuclear intensity, 48 h; Potency, µM (highest dose often 46.1 µM), hits mostly activators; 2.9% of 350,000 active; AID 624296; further: nearly all actives have a fitted effect of over 50% in size
S2 tox: reduces viability in counter-screen for ATXN expression inhibitors; S2 cells (HEK-293 line with an ATXN2-luciferase reporter) viability, CellTiter-Fluor protease fluorescence, 24 h; Potency, µM (top dose mostly 56.7 µM), usual class: cytotoxic; 0.49% of 400,000 active; AID 651635; further: nearly all actives have a fitted effect of over 40% in size
Numbers stand for hits; [ ] = another dose, or the depositor's remark. Unless noted, the call rests on the fitted dose curve; in most records, active means well fitted curve in the direction sought with a large enough effect; inconclusive means small, poorly fitted or top-dose-only effect, or another doubt; inactive means no such curve, though single readings can be large; an effect the other way counts as inactive or inconclusive.

What do the screens show for `Cc1cc(O)c(NC(=O)c2cc([N+](=O)[O-])ccc2Cl)cc1C`?
IL1B secr inh: -84.0; PINK1 expr mod: inactive; SW480 rereplic: inconclusive; ATXN2 expr inh: inactive[11.3 µM]; MCF10A rerep: inconclusive; S2 tox: inactive

What do the screens show for `O=C(N/N=C/c1cccnc1)c1cc(-c2ccccc2)nc2ccccc12`?
IL1B secr inh: inactive; PINK1 expr mod: inactive; SW480 rereplic: inactive; ATXN2 expr inh: inactive; MCF10A rerep: inactive; S2 tox: inactive

What do the screens show for `OC(c1cc(C(F)(F)F)nc2c(Cl)cc(Cl)cc12)C1CCCCN1` (centres undefined)?
IL1B secr inh: -89; PINK1 expr mod: inactive; SW480 rereplic: inconclusive; ATXN2 expr inh: inconclusive; MCF10A rerep: inconclusive; S2 tox: inconclusive

Results for CCOC(=O)c1ccc(N2CC(O)=C(c3nc4ccccc4c(=O)[nH]3)C2=N)cc1 ?
IL1B secr inh: inactive; PINK1 expr mod: inactive; SW480 rereplic: inactive; ATXN2 expr inh: inactive; MCF10A rerep: 21µM; S2 tox: inactive

What do the screens show for `CC1CCC(C(C)C)C(OCC(O)CNC(C)c2ccccc2)C1` (centres undefined)?
IL1B secr inh: -108; PINK1 expr mod: inactive; SW480 rereplic: inactive; ATXN2 expr inh: inconclusive; MCF10A rerep: 16µM; S2 tox: inconclusive

What do the screens show for `Cc1ccccc1CNc1ccc(C(CC(N)=O)NC(=O)c2ccc(Br)cc2)cc1[N+](=O)[O-]` (centres undefined)?
IL1B secr inh: inactive; PINK1 expr mod: inactive; SW480 rereplic: inconclusive; ATXN2 expr inh: inconclusive; MCF10A rerep: 10.3µM

Results for O=C(/C=C/c1cn(CC(O)CN2CCCCCC2)c2ccccc12)c1ccccc1 (centres undefined) ?
PINK1 expr mod: inactive; ATXN2 expr inh: inconclusive

What do the screens show for `c1ccc(-c2cn(-c3ccccc3)c3ncnc(NCCCN4CCOCC4)c23)cc1`?
IL1B secr inh: -86; PINK1 expr mod: inactive; SW480 rereplic: inactive; MCF10A rerep: inconclusive; S2 tox: inactive

Results for CC(C)(C)CC(=O)NC(=S)NCCc1ccccc1 ?
IL1B secr inh: inactive; PINK1 expr mod: inactive; SW480 rereplic: 10.3µM; ATXN2 expr inh: inactive; MCF10A rerep: inconclusive; S2 tox: inactive

Results for O=C(NCC(=O)N1CCN(C(c2ccccc2)c2ccccc2)CC1)c1ccc(Br)o1 ?
IL1B secr inh: -73; PINK1 expr mod: inactive; SW480 rereplic: inactive; ATXN2 expr inh: inactive; MCF10A rerep: inactive; S2 tox: inactive

How did c1ccc(-c2cn3nc4c(nc3n2)CCCC4)cc1 do in these assays?
IL1B secr inh: inactive; PINK1 expr mod: inactive; SW480 rereplic: inconclusive; ATXN2 expr inh: 5.6µM; MCF10A rerep: inconclusive

What do the screens show for `O=C(O)c1ccc(Nc2cc(Cl)c3nonc3c2[N+](=O)[O-])cc1`?
IL1B secr inh: inactive; PINK1 expr mod: inactive; SW480 rereplic: inconclusive; ATXN2 expr inh: inactive; MCF10A rerep: inactive; S2 tox: inconclusive

How did Cc1nn(CC(=O)Nc2ccc(Cl)cc2)c(=O)c2cc(-c3ccccc3)nn12 do in these assays?
IL1B secr inh: inactive; PINK1 expr mod: inactive; SW480 rereplic: 15µM; ATXN2 expr inh: inactive; MCF10A rerep: 21µM; S2 tox: inactive

Results for COc1ccc(C(=O)N/N=C/c2cccc3cccnc23)cc1 ?
IL1B secr inh: inactive; PINK1 expr mod: inactive; SW480 rereplic: inconclusive; ATXN2 expr inh: 22µM; MCF10A rerep: inconclusive; S2 tox: inactive

How did O=C(Cc1ccccc1[N+](=O)[O-])N1CCN(c2ccc(F)cc2)CC1 do in these assays?
IL1B secr inh: inactive; PINK1 expr mod: inactive; SW480 rereplic: 12µM; ATXN2 expr inh: inactive; MCF10A rerep: inactive; S2 tox: inactive

How did COc1ccc(/C=N/Nc2nc(=O)[nH]nc2C)cc1OC do in these assays?
IL1B secr inh: inactive; PINK1 expr mod: inactive; SW480 rereplic: 2.9µM; ATXN2 expr inh: inactive; MCF10A rerep: inconclusive; S2 tox: inactive

How did CC1=Nc2ccccc2/C1=C/c1c(N)n2c(S(=O)(=O)C(C)C)nsc2nc1=O do in these assays?
IL1B secr inh: inactive; PINK1 expr mod: inactive; SW480 rereplic: inactive; ATXN2 expr inh: inactive[11.3 µM]; MCF10A rerep: inactive; S2 tox: inactive

What do the screens show for `CC(=O)OCC1O[C@@H](O[C@@H]2C[C@H]3C(C)(C)[C@H](OC(C)=O)CC[C@]3(C)[C@H]3CC[C@]45C[C@]4(CC[C@H]5[C@@H](C)C[C@@H](O)[C@H](O)C(C)(C)O)[C@@]32C)[C@H](O)[C@@H](O)[C@@H]1O` (some centres undefined)?
SW480 rereplic: 21µM; MCF10A rerep: 7.3µM

Results for O=C(Nc1nnc(-c2ccco2)s1)c1ccccc1 ?
IL1B secr inh: inactive; PINK1 expr mod: inactive; SW480 rereplic: inactive; ATXN2 expr inh: inactive; MCF10A rerep: inactive; S2 tox: inactive

What do the screens show for `CCOC(=O)N1CCN(CC(O)COc2ccc(OC)cc2C(C)(C)C)CC1` (centres undefined)?
IL1B secr inh: inactive; PINK1 expr mod: inactive; SW480 rereplic: inactive; ATXN2 expr inh: inactive; MCF10A rerep: inactive; S2 tox: inactive

Results for COCCNC(=O)Nc1cc(C(=O)NCc2ccc(C(C)C)cc2)ccc1N1CCCC1 ?
PINK1 expr mod: inactive; ATXN2 expr inh: inactive; S2 tox: inconclusive

What do the screens show for `Cc1ccc(CNC(=O)CN(c2cc(C)cc(C)c2)S(=O)(=O)c2c(C)noc2C)cc1`?
PINK1 expr mod: inactive; ATXN2 expr inh: inactive; S2 tox: inactive

How did COc1cccc(CNC(=O)CCn2c(=O)c3cccn3c3ccc(F)cc32)c1OC do in these assays?
PINK1 expr mod: inactive

How did CCn1c(/C(C#N)=C/c2ccccc2Cl)nc2ccccc21 do in these assays?
PINK1 expr mod: inactive; ATXN2 expr inh: inactive; S2 tox: inactive

Results for CCN(CC)S(=O)(=O)c1cc(C(=O)Nc2nncs2)c(Cl)cc1Cl ?
IL1B secr inh: -84.0; PINK1 expr mod: inactive; SW480 rereplic: inconclusive; ATXN2 expr inh: inactive; MCF10A rerep: inconclusive; S2 tox: inactive

How did COc1cc(/C=N\NC(=O)c2ccccc2F)ccc1Oc1ccc([N+](=O)[O-])cn1 do in these assays?
IL1B secr inh: inactive; PINK1 expr mod: inactive; SW480 rereplic: inconclusive; ATXN2 expr inh: inconclusive; MCF10A rerep: 23.1µM; S2 tox: inconclusive

What do the screens show for `CCOc1ccc(C2C(=O)N(C3CCCCC3)CC(=O)N2Cc2ccccc2OC)cc1OC` (centres undefined)?
PINK1 expr mod: inactive

Results for CCN1/C(=C/C=C/c2sc3ccccc3[n+]2CC)Sc2ccccc21 ?
IL1B secr inh: -105; PINK1 expr mod: inconclusive; SW480 rereplic: inactive; ATXN2 expr inh: 7.1µM; MCF10A rerep: inactive; S2 tox: 11µM

What do the screens show for `CN(C)c1ccc(/C=C/c2c3ccccc3cc[n+]2[O-])cc1`?
PINK1 expr mod: inactive

How did Nc1c(C(=O)N2CCCC2)sc2nc(-c3ccccc3)ccc12 do in these assays?
IL1B secr inh: inconclusive; PINK1 expr mod: inactive; SW480 rereplic: 18.4µM; ATXN2 expr inh: inactive; MCF10A rerep: 18.4µM

How did Cc1cc(N/N=C/c2ccc([N+](=O)[O-])o2)nc2ccccc12 do in these assays?
IL1B secr inh: inactive; PINK1 expr mod: inconclusive; SW480 rereplic: inconclusive; ATXN2 expr inh: inconclusive; MCF10A rerep: inactive

Compound activity: PubChem BioAssay, National Center for Advancing Translational Sciences (NCATS)
